Records with an inconclusive call do not appear. Active and inactive are the calls of the source. Unless noted, calls follow the shape of the dose curve; as a rule, active = well fitted inhibition curve with a large enough effect; inconclusive = small, poorly fitted or top-dose-only effect; inactive = no such curve, though single readings can be large or run the other way.
How the values were obtained:
[1] = qHTS profiling of the MIPE4 collection as inhibitors of Plasmodium falciparum (DD2) proliferation (Rep 2) (AID 743346; call rule not given here); conditions: P. falciparum Dd2 in erythrocytes, SYBR Green DNA, 72 h; at 28.5 µM unless noted
Outline: (§1)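 Parasite DNA was quantified by SYBR Green I fluorescence (ex 485, em 535 nm) after overnight lysis in saponin/Triton buffer at room temperature. Cultures at 0.3% parasitemia and 2.5% hematocrit were first exposed to compound for 72 h at 37 C; signals were normalised to artemisinin (0.29 uM) and vehicle wells.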

[2] = qHTS profiling of the MIPE4 collection as inhibitors of Plasmodium falciparum (HB3) proliferation (AID 743347; call rule not given here;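 also: plate controls were DMSO vehicle wells for no effect and artemisinin wells for full effect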); conditions: P. falciparum HB3 in erythrocytes, SYBR Green DNA, 72 h; at 28.5 µM unless noted
Outline: as §1

[3] = High-throughput drug toxicity screening in the BPDCN cell line Cal-1 (AID 1224825; call rule not given here); conditions: Cal-1 BPDCN cell viability, qHTS; at 45.8 µM (top of the series) unless noted
Outline: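 CellTiter-Glo luminescence after 48 h compound exposure; percent activity scaled with DMSO as 100% and bortezomib (9.2 uM final) as 0%. Cal-1 cells seeded at 500/well in RPMI, 10% FBS, no phenol red.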

[4] = qHTS assay for measurement of the activity of small molecule inhibitors on Zika virus induced Caspase-3 activity in human iPSC derived neural progenitor cells (hNPCs) (AID 1224857); also: % of control where 0% means no effect; nearly all actives have a fitted effect of over 65% in size
Outline: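 Human iPSC-derived neural progenitor cells pretreated 1 hr with compounds, then infected with Zika virus (2 FFU/cell) for 6 hours at 37 C. Caspase-3/7 measured by Caspase-Glo luminescence; % inhibition calculated from induction scaled to uninfected (0%) and infected (100%) wells.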

[5] = qHTS assay for measurement of the activity of small molecule inhibitors on Zika virus induced Caspase-3 activity in human astrocytoma cells (AID 1224859);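 also: plate controls were ZIKV-infected untreated cells for no effect and uninfected cells for full effect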
Outline: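 SNB-19 astrocytoma cells, 250/well, pretreated 1 h with compounds, then Zika virus at 2 FFU/cell for 6 h at 37 C; Caspase-Glo 3/7 luminescence after 30 min; percent inhibition normalised to uninfected and infected controls.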

[6] = qHTS Screen of the MIPE 4.0 Collection Against Ewings Sarcoma (RDES) (AID 1259252); also: nearly all actives have a fitted effect of over 35% in size; also: potency is read from the fitted curve at half-maximal effect
Outline: (§2)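 Log-phase cells in RPMI with 5% FBS attached for 4 h, then received compounds as a titration for 48 h at 37C, 5% CO2. Viability was read by CellTiter-Glo luminescence and normalized to DMSO and no-cell wells.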

[7] = qHTS Screen of the MIPE 4.0 Collection Against Ewings Sarcoma (TC71) (AID 1259253); also: nearly all actives have a fitted effect of over 40% in size; also: potency is read from the fitted curve at half-maximal effect
Outline: as §2

[8] = qHTS Screen of the MIPE 4.0 Collection Against Ewings Sarcoma (EW8) (AID 1259255); also: nearly all actives have a fitted effect of over 35% in size; also: potency is read from the fitted curve at half-maximal effect;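 as to viability: 100% = DMSO-treated cells and 0% = medium-only wells without cells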
Outline: as §2

[9] = qHTS profiling of the MIPE4 collection as inhibitors of Plasmodium falciparum (3D7) proliferation (AID 743344; call rule not given here;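 also: scaled between DMSO vehicle wells and 0.29 µM artemisinin as full inhibition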); conditions: P. falciparum 3D7 in erythrocytes, SYBR Green DNA fluorescence, 72 h; at 28.5 µM unless noted
Outline: as §1

[10] = qHTS profiling of the MIPE4 collection as inhibitors of Plasmodium falciparum (DD2) proliferation (AID 743345; call rule not given here); conditions: P. falciparum Dd2 in erythrocytes, SYBR Green DNA, 72 h; at 28.5 µM unless noted
Outline: as §1

SMILES | parasite growth, % of control (lower = inhibition) [1] | growth, % of control [2] | viability (% of control) [3] | Potency [4] | Potency [5] | Potency [6] | Potency [7] | Potency [8] | parasite growth, % of DMSO control [9] | parasite growth remaining, % of DMSO control (lower = more inhibition) [10]
C[C@H](NCc1ccc(OCc2cccc(F)c2)cc1)C(N)=O | 12.8% | 3.17% | 4.81% | inactive | inactive | 14800 nM (active) | 14800 nM (active) | 8330 nM (active) | – | –
c1cc(CN2CCCNCCNCCCNCC2)ccc1CN1CCCNCCNCCCNCC1 | – | 88.5% | 120% | inactive | – | inactive | inactive | inactive | 91.4% | 96.2%
CCOc1cc2c(c(F)c1OCC)C(=N)N(CC(=O)c1cc(N3CCOCC3)c(OC)c(C(C)(C)C)c1)C2 | 11.7% | 6.22% | 2.82% | inactive | inactive | 9350 nM (active) | 10500 nM (active) | 13200 nM (active) | 5.53% | 7.24%
CC(C)Oc1ccc(C(=O)N[C@H](CNC(=O)CN(C)C)Cc2ccc(-c3cn4cccc([C@H](C)O)c4n3)cc2)cc1Cl | 12.6% | 5.09% | 18.5% | inactive | inactive | 235 nM (active) | 372 nM (active) | 235 nM (active) | 5.62% | 8.81%
O=c1[nH]c(=O)n([C@H]2C[C@@H](O)[C@@H](CO)O2)cc1F | 58.8% | – | 19.4% | inactive | inactive | 59 nM (active) | – | 59 nM (active) | 183% | 79.8%
C=CC(=O)N1CCc2ccc(-n3c(=O)ccc4cnc5ccc(-c6cnn(C)c6)cc5c43)cc21 | 8.38% | 4.27% | 2.44% | inactive | inactive | 6620 nM (active) | – | 3320 nM (active) | 5.53% | 8.35%
O=C(O)C[C@H](O)C[C@H](O)C=Cc1c(C2CC2)nc2ccccc2c1-c1ccc(F)cc1 | 67% | – | 38.9% | – | inactive | 2640 nM (active) | 1870 nM (active) | 3720 nM (active) | 94% | 92.7%
CC(=O)N[C@@H]1[C@H](O[C@@H]2c3ccc(c(Cl)c3)Oc3cc4cc(c3O[C@H]3O[C@H](CO)[C@@H](O)[C@H](O)[C@H]3NC(=O)CCCCCCCC(C)C)Oc3ccc(cc3Cl)C[C@H]3NC(=O)[C@H](N)c5ccc(O)c(c5)Oc5cc(O)cc(c5)[C@H](NC3=O)C(=O)N[C@H]4C(=O)N[C@H]3C(=O)N[C@@H]2C(=O)N[C@@H](C(=O)O)c2cc(O)cc(O[C@H]4O[C@H](CO)[C@@H](O)[C@H](O)[C@H]4O)c2-c2cc3ccc2O)O[C@H](CO)[C@@H](O)[C@@H]1O | – | 675% | 104% | inactive | inactive | inactive | inactive | inactive | 395% | 99.1%
COc1cc([C@@H]2c3cc4c(cc3[C@@H](O[C@@H]3O[C@@H]5CO[C@@H](c6cccs6)O[C@@H]5[C@H](O)[C@@H]3O)[C@H]3COC(=O)[C@H]23)OCO4)cc(OC)c1O | 9.32% | 5.8% | 5.23% | inactive | inactive | 264 nM (active) | 148 nM (active) | 29.6 nM (active) | 5.39% | 8.04%
